High-throughput results (PubChem)
Cycloheximide cs: Cycloheximide Counterscreen for Small Molecule Inhibitors of Shiga Toxin | cell reporter, cycloheximide protein synthesis inhibition counterscreen | max response, % | 300,000 tested, 12% active; in the data active = max response mostly above about 13%, no sharp cut-off; inactive = mostly below about 14%; note: read at 38.3 µM for the half of the compounds with a filed dose; 0% is about no effect
Sm TGR inh: qHTS Assay for the Inhibitors of Schistosoma Mansoni Peroxiredoxins; Schistosoma mansoni thioredoxin glutathione reductase (TGR), Q962Y6; purified TGR, DTNB reduction, TNB absorbance 405 nm; Potency, µM (highest dose often 114 µM), without a hit: at the highest dose activity change, negative = inhibition, hits mostly inhibitors; 360,000 tested, 3% active; AID 485364, 2010; active = well fitted inhibition curve with a large enough effect; inconclusive = small, poorly fitted or top-dose-only effect; inactive = no such curve, though single readings can be large or run the other way; note: potency is the fitted concentration of half-maximal effect; % is set by controls: 0 for no effect and ±100 for the full control effect; nearly all actives have a fitted effect of over 60% in size
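First, TGR (20 nM dispensed) and NADPH were mixed with compound. Second, a 15 min room-temperature incubation followed. Third, further NADPH and then DTNB were added to start the reaction. Finally, TNB absorbance was monitored kinetically.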
FMDV inh: High Throughput Screening for Foot and Mouth Disease Virus Antivirals; FMDV antiviral cell-based qHTS; Potency, µM (doses to about 57.9 µM), without a hit: at the top dose activity change, negative = inhibition, usual class: inhibitors; 410,000 tested, 1.2% active; AID 1159524, 2015; calls by dose curve; tested in HEK293T cells; note: read-out not given here; potency is the fitted concentration of half-maximal effect; % is set by controls: 0 for no effect and ±100 for the full control effect; nearly all actives have a fitted effect of over 45% in size
Shiga toxin inh: A qHTS for Small Molecule Inhibitors of Shiga Toxin; Vero cells, Shiga toxin protein synthesis inhibition reporter; inhibition, % at 38.7 µM; 290,000 tested, 9.2% active; AID 2315, 2010; in the data active = inhibition mostly above about 28%, no sharp cut-off; inactive = mostly below about 43%; note: 0% is about no effect
Numbers without * were called inactive. Shown are actives, neighbours in structure and some others; about 12% of the full set was active somewhere.

For S=C(Nc1ccc2cn[nH]c2c1)Nc1ccc(Cl)cc1Cl the results were Cycloheximide cs 17.9*, FMDV inh 10.8% and Shiga toxin inh 47.4.
COc1ccc(C(=O)NCC(c2cccnc2)N2CCN(c3ccccc3OC)CC2)cc1 (stereo not given) was read as Sm TGR inh 0.5% and FMDV inh inconclusive.
For c1ccc2c(c1)Cc1cc(CN3CCOCC3)ccc1-2 the results were Cycloheximide cs 40.9*, Sm TGR inh -5.7%, FMDV inh 43.7% and Shiga toxin inh 76.3*.
Screening CCCn1c(=O)c2sccc2n2c(CCCC(=O)Nc3ccc(C)c(F)c3)nnc12 returned Sm TGR inh 2.4% and FMDV inh -20.3%.
`COc1nc(-c2ccccc2)nnc1-c1ccccc1` gave Cycloheximide cs 41.2*, FMDV inh 34.3% and Shiga toxin inh 85.5*.
Nc1ccccc1C(=O)N/N=C1\C2CN3CCN(C2)CC1(c1ccccc1)C3 was read as Cycloheximide cs 50.4*, Sm TGR inh 5.5%, FMDV inh 20.5% and Shiga toxin inh 80.9*.
For CN(/N=C/c1ccncc1)C1=NCCN1 the results were Cycloheximide cs 2.2, Sm TGR inh 13.2%, FMDV inh 2.7% and Shiga toxin inh 4.5.
Screening CCOc1ccc(OCC(=O)N2CCOCC2)cc1 returned Cycloheximide cs 14.5, Sm TGR inh -15.7%, FMDV inh 6.9% and Shiga toxin inh 25.3.
`O=C(/C=C/c1ccc2c(c1)OCO2)c1ccc(O)cc1O` gave FMDV inh 20.3%.
CC(C)(C)c1ccc(CSc2nnc(-c3ccccn3)n2Cc2ccco2)cc1 was read as Cycloheximide cs 1.5, Sm TGR inh -27.5%, FMDV inh inconclusive and Shiga toxin inh -22.9.
`O=[N+]([O-])c1cccc(-c2ccc(SCc3ccccn3)nn2)c1` gave Cycloheximide cs 36.5*, Sm TGR inh 4.0%, FMDV inh 48.3% and Shiga toxin inh 56.4*.
For Cc1nc(S(=O)(=O)N2CCN(c3ccc(Cl)cc3)CC2)cn1C the results were Sm TGR inh 37.2% and FMDV inh 0.0%.
O=C(/C=C/c1ccccc1Cl)Nc1nc(-c2cccs2)ns1 was read as Sm TGR inh -2.0% and FMDV inh 20.9%.
For CCN(CC)c1ccc(C=C2C(=O)N(C)C(=S)N(C)C2=O)o1 the results were Cycloheximide cs -1.4, Sm TGR inh 44.7µM*, FMDV inh -3.0% and Shiga toxin inh 15.4.
Screening CN(C)S(=O)(=O)c1ccc2c(c1)N(CC(=O)N1CCN(c3cccc(Cl)c3)CC1)CCS2 returned Sm TGR inh 0.5% and FMDV inh inconclusive.
Screening CCC(=O)c1ccc(N2CCCC2)c(F)c1 returned Cycloheximide cs 28.2*, Sm TGR inh -0.3%, FMDV inh 40.6% and Shiga toxin inh 47.6*.
Screening Cn1c(=O)c(C(=O)CN2CCCc3ccccc32)c(N)n(Cc2ccccc2)c1=O returned Cycloheximide cs 49.2*, Sm TGR inh 0.0%, FMDV inh -14.7% and Shiga toxin inh 15.1.
For CC1=C(C(=O)Nc2ccc(Cl)cc2)C(c2ccc(C(F)(F)F)cc2)n2nnnc2N1 (stereo not given) the results were Sm TGR inh 2.2% and FMDV inh inconclusive.
COc1cccc(CNc2ccc(S(N)(=O)=O)cc2)c1OC was read as Cycloheximide cs -1.0, Sm TGR inh inconclusive, FMDV inh -3.2% and Shiga toxin inh -9.7.
`COc1cccc(C(=O)Nc2ccc3[nH]c(=O)[nH]c3c2)c1OC` gave Cycloheximide cs 8.4, Sm TGR inh 0.4%, FMDV inh 41.0% and Shiga toxin inh 54.2*.
N#Cc1cc2c(OCC(O)CN3CCN(C(c4ccccc4)c4ccccc4)CC3)cccc2[nH]1 (stereo not given) was read as FMDV inh -3.2%.
CCOc1ccccc1CNC(=O)c1cccc(NC(=O)c2nsc3ccccc23)c1 was read as Sm TGR inh -1.6% and FMDV inh 22.8%.
CCn1c(SCC(=O)Nc2ccc(C(C)=O)cc2)nc2nc3c(cc2c1=O)COC(C)(C)C3 was read as Cycloheximide cs 31.7*, Sm TGR inh -1.6%, FMDV inh 36.0% and Shiga toxin inh 122.4*.
O=C([O-])c1cc(-c2ccccc2)cc(-c2ccccc2)[n+]1CCc1ccc(Cl)cc1 was read as FMDV inh 35.5µM*.
Screening CC(=O)Nc1ccc(Nc2cc(C)c3ccccc3n2)cc1 returned Cycloheximide cs -3.4, Sm TGR inh -3.2%, FMDV inh -5.9% and Shiga toxin inh 61.0.
Screening CC(C)n1cnc2cc(NC(=O)c3ccco3)ccc21 returned Cycloheximide cs 27.8*, Sm TGR inh -5.7%, FMDV inh 13.0% and Shiga toxin inh 74.9*.
